PubChem BioAssay AID1259343 (VanderVen Lab, College of Veterinary Medicine, Cornell …, 2017)
In all, about 6,200 compounds went through this assay and about 2,900 (47%) were called active. The set was probably picked from earlier hits. The list shows a part of the results. A number with no mark means an inactive call. Rule as the data show it: active = inhibition above about 50%; inactive = the rest.

Assay: Mycobacterium tuberculosis growth inhibition, primary screen (AID 1259343)
Details: inhibition: at 10 µM, stronger effect = higher value; outcome: 10 uM

Row | SMILES | inhibition
1 | CC1CCN(Cc2ncc(-c3ccccc3)o2)C2CCCCC12 (stereo unspecified) | 72.5% (active)
2 | O=[N+]([O-])c1ccc(Sc2ccc([N+](=O)[O-])cc2)cc1 | 57.3% (active)
3 | Cc1cccc(CC(=O)N(C)CC2Cc3ccccc3O2)c1 (stereo unspecified) | 21%
4 | CC(C)(C)CC(C)(C)NC(=O)c1ccc(C#N)cc1 | -11.6%
5 | CCOC(=O)c1ccc(N=Cc2c(O)c([N+](=O)[O-])cc3oc4c(c23)CCCC4)cc1 | 97.7% (active)
6 | c1ccc(CCCc2nc(-c3ccccn3)no2)cc1 | 30.6%
7 | O=S(=O)(Nc1ccc(F)cc1F)c1ccc(Cl)cc1F | -21.9%
8 | FC(F)(F)COCCCn1nnc(-c2ccsc2)n1 | 79.5% (active)
9 | O=C(CCc1nnc(Cc2ccc(-c3ccccc3)cc2)o1)NCc1cccnc1 | inactive
10 | CCOC(=O)NC(=O)COC(=O)C1(Cc2ccccc2)CCCCC1 | 51.4% (active)
11 | CCSc1nnc(-c2ccc(Cl)cc2Cl)o1 | 100% (active)
12 | c1ccc(CSc2ncnc3c2nnn3Cc2ccccc2)cc1 | -43.1%
13 | O=c1ccc(-c2ccc(Br)cc2)nn1Cc1cccc(F)c1 | -4.34%
14 | Cc1cc(C)c2nc(N3CCNCC3)sc2c1 | 97.1% (active)
15 | NC(=S)Nc1ccc(F)c(Cl)c1 | 4.04%
16 | COCCNC(=O)N(C)CC1CCC(C)CC1 (stereo unspecified) | 8.33%
17 | CN(Cc1ccc2c(c1)OCCO2)Cc1cc(-c2ccccc2)no1 | 37.6%
18 | O=C1NC(=S)SC1=Cc1ccc(F)c(F)c1 | 88.5% (active)
19 | O=C(COc1cccc(Cl)c1)N1CCC(CCc2ccc3c(c2)OCO3)CC1 | 43.2%
20 | CCc1ccc(C(O)c2ncc(-c3ccc(C)cc3)[nH]2)cc1 (stereo unspecified) | 1.21%
21 | CC(C)c1cc(NCCN(C)C)n2ncc(-c3ccccc3)c2n1 | -10.7%
22 | CCOC(=O)c1sc(N)c(C(=O)OC)c1C | -1.92%
23 | CCCCc1nnc(NC(=O)N2CCc3ccccc3C2)s1 | 33.5%
24 | CC(C)Cc1nc(CS(=O)(=O)C/C=C/c2ccccc2)no1 | 43.6%
25 | CC(NC(=O)c1ccc(Br)o1)C12CC3CC(CC(C3)C1)C2 (stereo unspecified) | 0.12%
26 | Fc1ccc(OCc2noc(-c3cccs3)n2)c(Br)c1 | -15.9%

Row | SMILES | inhibition
27 | Cc1sc2nc(CSc3ccc(Br)cc3)nc(-n3ccnc3)c2c1C | -19.2%
28 | Cc1oc(-c2ccc(F)cc2F)nc1CN(C)Cc1ccccc1C(F)(F)F | 30.1%
29 | C(=C\c1ccccc1)/CSc1n[nH]c(-c2cccnc2)n1 | 96.6% (active)
30 | N#Cc1ccc(NC(=O)NCc2ccn(-c3ccccc3)n2)cc1 | 32.1%
31 | Clc1ccc(C2C=C(c3ccc(Br)cc3)Nc3nnnn32)cc1 (stereo unspecified) | -26.6%
32 | CCCNC(=O)c1ccc(Oc2ccc(F)cc2)cc1 | 90.3% (active)
33 | O=C(N=C1N=C2N=CC=CN2Cc2ccccc21)Nc1ccc(Cl)c(Cl)c1 | 88% (active)
34 | COc1ccc(C2N=C(c3ccccc3C)NO2)cc1O (stereo unspecified) | inactive
35 | Cc1ccc(-c2nc(COC(=O)c3cc(Cl)c[nH]3)cs2)cc1 | 34.1%
36 | CCN(CC)CCN(C(=O)c1ccnn1CC)c1nc2c(C)c(Cl)ccc2s1 | 38.3%
37 | CCC1CCC(=NNC(=O)c2ccc(COc3ccccc3)cc2)CC1 (stereo unspecified) | 97.1% (active)
38 | N#Cc1c(F)cccc1N1CCN(c2ccccc2O)CC1 | -21.1%
39 | Cc1cc(NC(=O)c2ccccc2C)n(-c2nc(C)c(C)c(=O)[nH]2)n1 | -21.7%
40 | Cc1ccc2c(c1)C1CN(C)CCC1N2C(=O)NCC1CCCC1 (stereo unspecified) | 45.5%
41 | N#Cc1ccc(CON=Cc2ccccc2)cc1 | 70.7% (active)
42 | CCCc1cc(=O)[nH]c(-n2nc(C)cc2NC(C)=O)n1 | 99.8% (active)
43 | CC1CC1C(=O)NC(C)C12CC3CC(CC(C3)C1)C2 (stereo unspecified) | 55.2% (active)
44 | O=C(NN=Cc1ccc(O)cc1)c1cc(C23CC4CC(CC(C4)C2)C3)[nH]n1 | 16.7%
45 | COC(=O)Cc1ccc(OCC(=O)NC(C)c2ccc(Cl)cc2)cc1 (stereo unspecified) | 20.1%
46 | O=C(Nc1ccc(-n2cccn2)nc1)C1CC(c2cccc(F)c2)=NO1 (stereo unspecified) | 14.1%
47 | Fc1cc(F)cc(-c2cncc(COc3ccc(F)cc3F)c2)c1 | 59.7% (active)
48 | CC(C)Cc1cc(C(=O)N2C[C@@H]3[C@H](C2)[C@H]2CC[C@@H]3O2)on1 | 83.1% (active)
49 | COc1cccc(OCc2nc(-c3ccc(Br)o3)no2)c1 | 93.8% (active)
50 | COc1cc(C=Nc2ccc(I)cc2)cc(OC)c1OC | 75.7% (active)
51 | CCc1ccc(N2C(=O)/C(=C/c3cc(C)n(-c4ccc(C(=O)O)cc4)c3C)C(=O)NC2=S)cc1 | 34.2%
